# Assay outcomes as filed in PubChem BioAssay.
# Compounds with a hit are over-represented: about 5.9% of the library has one in this group of screens.
# TGFb SMAD3 inh = blocks TGF-b signaling; HepG2 CAGA-GFP TGF-b/SMAD3 reporter, GFP fluorescence, 18 h; TGF-beta stimulated, 500 pg/mL final; Potency, µM (highest dose often 46.1 µM), inactives show at the highest dose activity, negative = inhibition, hits mostly inhibitors; 410,000 compounds, 1.2% hits; also: % is scaled to controls: 0 for no effect and ±100 for the full control effect; nearly all actives have a fitted effect of over 65% in size
#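 Per well, imaged GFP fluorescence of HEPG2 CAGA-GFP cells gives the signal; cells get compound, then TGF-beta (500 pg/mL final), 18 h at 37 degrees C; %Activity versus -TGF-beta and +DMSO controls.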
# ATXN2 expr inh = ATXN2 expression inhibition; AID 1745845; 360,000 compounds, 0.72% hits; HEK-293 ATXN2-luciferase reporter, luminescence, 24 h; Potency, µM (series often up to 57 µM), for the others: at the highest dose activity change, negative = inhibition, actives largely listed as inhibitors; also: % is scaled to controls: 0 for no effect and ±100 for the full control effect; nearly all actives have a fitted effect of over 55% in size
#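 ATXN2-luciferase reporter cells (luciferase flanked by upstream and downstream ATXN2 gene portions) were treated 24 h at 37 °C with compounds at up to 57 uM. SteadyGlo luminescence gave expression; GF-AFC fluorescence gave viability.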
# KB-V1 MDR tox = KB-V1 MDR subline cytotoxicity; KB-V1 MDR cells viability, CellTiter-Glo, 72 h; Potency, µM (series often up to 46.1 µM), hits mostly cytotoxic; 400,000 compounds, 3.4% hits; also: % is scaled to controls: 0 for no effect and ±100 for the full control effect; nearly all actives have a fitted effect of over 60% in size
#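 KB-V1, DMEM (no phenol red) + 10% FBS; cpd pin-transferred, titration series; 72 h, 37 degrees C; CellTiter-Glo, luminescence. Data normalized, curve-fit.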
# KB-3-1 tox = kills parental KB-3-1 adenocarcinoma cells | 400,000 compounds, 1.4% hits | AID 1347075 | Potency, µM (top dose mostly 46.1 µM), usual class: cytotoxic | KB-3-1 viability, CellTiter-Glo ATP luminescence, 72 h; also: % is scaled to controls: 0 for no effect and ±100 for the full control effect; nearly all actives have a fitted effect of over 60% in size
#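 72 h, 37 °C compound treatment of KB-3-1 parental cells; CellTiter-Glo added, 10 min, luminescence read. Data corrected against DMSO-only plates and normalized before curve fitting.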
# ATXN viability = cell viability loss in ATXN counter-screen. S2 cells (HEK-293 line with an ATXN2-luciferase reporter) viability, CellTiter-Fluor protease fluorescence, 24 h. Potency, µM (top dose mostly 56.7 µM), most hits filed as cytotoxic. 400,000 compounds, 0.49% hits. AID 651635; also: nearly all actives have a fitted effect of over 40% in size
# HepG2 viability = kills HepG2 cells in TGF-b inhibitor counter-screen; HepG2 CAGA-GFP viability, ATP luminescence, 18 h; Potency, µM (series often up to 46.1 µM), inactives show at the top dose activity change, negative = cytotoxicity, actives largely listed as cytotoxic; 410,000 compounds, 0.76% hits
#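 CellTiter-Glo luminescence gave cytotoxicity after 18 hours at 37 degrees C. The cells were HepG2 CAGA-GFP in 1% FBS DMEM, stimulated with 500 pg/mL TGF-beta after compound addition. %Activity was normalised to no-cell wells (complete cell-killing) and DMSO (no toxicity), and curves were fitted and classified.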
# * marks the source's active call; other numbers are inactive results; i = inactive; ? = inconclusive; · = not tested or not shown. Calls follow the shape of the dose curve; as a rule, active = well fitted curve in the direction sought with a large enough effect; inconclusive = small, poorly fitted or top-dose-only effect, or another doubt; inactive = no such curve, though single readings can be large; an effect the other way counts as inactive or inconclusive. Potency is read from the fitted curve at half-maximal effect.
SMILES,TGFb SMAD3 inh,ATXN2 expr inh,KB-V1 MDR tox,KB-3-1 tox,ATXN viability,HepG2 viability
Cc1cc(NC(=O)CSc2nccn2-c2cccc(F)c2)no1,-27%,-3%,16µM*,i,i,-18%
COc1ccc(CN2CCN(c3ccccn3)CC2)cc1OCc1ccccc1,3%,-22%,9.2µM*,i,i,-58%
Nc1nc(N)c2cc(Sc3ccc4ccccc4c3)ccc2n1,11µM*,?,i,21µM*,?,-179%
CCC(Sc1nc(=O)cc(N)n1-c1cccc(C)c1)C(=O)Nc1cc(C)on1 (centres undefined),3.5µM*,-7%,i,i,i,-7%
Cc1ccc(/C=N/n2c(-c3ccccc3)csc2=S)cc1,·,-1%,·,·,i,·
COc1ccc(-c2nc3ccccc3s2)cc1NC(=O)COc1cccc(C)c1,1%,·,·,·,·,-22%
Cc1onc(-c2c(F)cccc2Cl)c1C(=O)OCC(=O)NC(c1ccccc1)c1ccccc1,18%,-15%,6.5µM*,i,i,-1%
COc1cccc(Cn2c(=O)n(-c3cccc(Cl)c3)c(=O)c3c4c(sc32)CN(C(C)=O)CC4)c1,?,?,?,i,i,-35%
Cc1ccnc(NC(=S)N2CCN(c3ccc(F)cc3)CC2)c1,·,·,i,i,·,·
COc1ccccc1CN1CCOc2ccc(C(C)(O)COc3ccccc3)cc2C1 (centres undefined),·,·,·,·,i,·
CC1C=CC=CC=CC=CC=CC=CC=CC(OC2OC(C)C(O)C(N)C2O)CC2OC(O)(CC(O)CC(O)C(O)CCC(O)CC(O)CC(=O)OC(C)C(C)C1O)CC(O)C2C(=O)O (centres undefined),?,-5%,?,4.1µM*,?,0%
O=C(c1ccc2ccccc2c1)N1CCN(c2ccc(O)cc2)CC1,-25%,-29%,23µM*,i,i,-61%
CCCCc1ccc(NC(=O)c2cc(-c3ccc(C)c(F)c3)on2)cc1,15%,7%,i,i,i,1%
Cc1oc2ncn(CC(C)C)c(=O)c2c1C(=O)NC(C)c1ccccc1 (centres undefined),12%,-17%,?,i,?,-5%
COc1ccc(C(C(=O)NC2CCCCC2)N(Cc2ccco2)C(=O)c2snc(C(N)=O)c2N)cc1 (centres undefined),-25%,-36%,16µM*,?,i,-25%
CCCCc1ccc(NC(=O)CSC2=C(C#N)C(c3ccco3)C3=C(CCCC3=O)N2)cc1 (centres undefined),?,-5%,i,?,i,-22%
COc1ccc(S(=O)(=O)NCc2cccn2Cc2cc(C)ccc2C)cc1OC,-27%,-5%,i,i,i,-24%
O=C(NCC1(N2CCCCC2)CCCCC1)c1ccc(-n2cc(NC(=O)c3cccnc3)cn2)cc1,·,·,·,·,i,·
COc1cccc(CNC(=O)c2cc3oc4ccccc4c3n2C)c1OC,15%,5%,6.5µM*,?,i,-28%
CCc1ccc(C(=O)C[n+]2cccc3cc(OC)ccc32)cc1,?,?,i,13µM*,?,-34%
CCCCCn1c(=N)c(S(=O)(=O)c2ccccc2)cc2c(=O)n3cccc(C)c3nc21,-1%,-7%,i,i,?,-6%
COc1ccc(OCC(O)CN2CCC(CN3C(=O)c4cccc5cccc(c45)C3=O)CC2)cc1 (centres undefined),?,?,i,i,?,-51%
CC(C)(CO)NCc1c(OCc2ccc(Cl)cc2)ccc2ccccc12,?,?,i,23µM*,?,-58%
COc1ccc(S(=O)(=O)NCCc2cn3ccsc3n2)cc1,3%,·,·,·,·,-13%
O=C(Cn1cnc2sc(-c3ccccc3)cc2c1=O)NCc1ccccc1,8%,-28%,i,7.3µM*,i,-40%
SMILES,TGFb SMAD3 inh,ATXN2 expr inh,KB-V1 MDR tox,KB-3-1 tox,ATXN viability,HepG2 viability
Cc1ccc(S(=O)(=O)N2CCCCC2c2cccnc2)c(C)c1C (centres undefined),?,·,16µM*,?,?,-31%
CN(C)c1ccc(/C=N/NC(=O)C(=O)/C=C2\NC3(CCCC3)Cc3ccccc32)cc1,11%,6%,18µM*,i,?,15%
Cc1ccc(C(=O)C[n+]2cccc3cccc(O)c32)cc1,-6%,·,i,i,·,-11%
Cc1nc(SCc2nc3ccc(Cl)cc3[nH]2)c2oc3ccccc3c2n1,7.9µM*,?,i,i,?,-15%
CN(C)c1ccc(/C=C/c2ccnc3ccc(Br)cc23)cc1,20%,·,i,i,·,-28%
Cc1ccn2c(Nc3ccccc3C)c(-c3ccccc3)nc2c1,-3%,14%,i,i,?,13µM*
Cn1nnnc1NN=Cc1ccccc1,-2%,·,18µM*,i,i,-2%
Cn1c2c(c(O)c(-c3ccccc3)c1=O)C(=O)CC(C)(C)C2,8%,-15%,i,i,i,2%
O=C(CN1CCN(C(=O)N2CCOCC2)CC1)Nc1ccc(Br)cc1,-5%,-9%,i,i,i,-3%
O=C(OCC(=O)N1CCOCC1)C(c1ccccc1)c1ccccc1,-10%,-1%,21µM*,i,i,-1%
C[C@](Cc1c[nH]c2ccccc12)(NC(=O)OC1C2CC3CC(C2)CC1C3)C(=O)NC[C@H](NC(=O)CCC(=O)O)c1ccccc1 (some centres undefined),·,-2%,·,·,·,·
Cc1ccc(O)c(-c2cc(-c3ccccc3F)[nH]n2)c1,?,39%,i,?,?,-62%
Brc1cccc[n+]1CCCC[n+]1ccccc1Br,8%,·,i,i,·,-16%
CCCN1C(=O)C(=O)c2cc(Cl)ccc21,13µM*,?,i,i,?,-78%
